Reference: PubChem BioAssay (Tox21)
Unmarked numbers belong to inactive results. Results filed as inconclusive are left out. Calls of active or inactive are those of the source. Unless noted, the call rests on the fitted dose curve; in most records, active means well fitted curve in the direction sought with a large enough effect in the repeat runs; inconclusive means weak or mixed curves; inactive means flat fitted curve, though single readings scatter.

Tested on: not listed separately
Experiment: qHTS assay to test for compound auto fluorescence at 460 nm (blue) in HepG2 cells (AID 720687)
Settings: autofluorescence 405/460 nm, 1 h; series mostly up to 91.3 µM; fluorescence, % of fluorescent control: at the top concentration
Procedure, shortened: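 HepG2 cells in MEM with 10% FBS, attached overnight at 37 C, were exposed to compound or DMSO for 1 hr at 37 C, 5% CO2. Blue fluorescence was read at 405/460 nm, with triamterene as reference fluorophore.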
On the % scale 0 is the no-effect control and ±100 the full control effect.

Structure (SMILES) | Potency | fluorescence, % of fluorescent control
C=C(c1ccc(C(=O)O)cc1)c1cc2c(cc1C)C(C)(C)CCC2(C)C | inactive | –
CN1[C@@H]2CC[C@@H]1CC(OC(=O)C(CO)c1ccccc1)C2 (some centres undefined) | – | -0.176% [at 46 µM]
CN(C)c1ccc(N=Nc2ccccc2C(=O)O)cc1 | – | -0.284%
O=C1c2c(O)ccc(O)c2C(=O)c2c(NCCNCCO)ccc(NCCNCCO)c21 | – | -0.0158% [at 18.6 µM]
CCCCCCCC/C=C\CCCCCCCC(=O)N(C)CC(=O)O | – | -0.453%
Clc1ccc(C(Cn2ccnc2)OCc2ccsc2Cl)c(Cl)c1 (centres undefined) | – | -0.148% [at 46 µM]
CCCCOc1ccc(C(=O)CCN2CCCCC2)cc1 | – | -0.165% [at 18.6 µM]
COc1ccc2sc(C(=O)Nc3nnn[nH]3)c(OC(C)C)c2c1 | – | 0.182%
Cc1c(-c2ccc(O)cc2)n(Cc2ccc(OCCN3CCCCCC3)cc2)c2ccc(O)cc12 | – | 0.0706% [at 46 µM]
CN(C)c1ccc(N=NS(=O)(=O)O)cc1 | – | -1.09%
c1cc(OCC2CO2)cc(OCC2CO2)c1 (centres undefined) | – | -0.0574%
Cc1cc2c(C(C)C)c(O)c(O)c(C=O)c2c(O)c1-c1c(C)cc2c(C(C)C)c(O)c(O)c(C=O)c2c1O | – | 0.192% [at 46 µM]
C=C[C@](C)(O)CC[C@@H]1[C@@]2(C)CCCC(C)(C)[C@@H]2CC[C@@]1(C)O | – | -0.0349%
CC(=O)OC(OC(C)=O)c1ccc([N+](=O)[O-])o1 | – | 0.696% [at 95.7 µM]
COC(=O)C1=C(C)NC(C)=C(C(=O)OCCCN2CCC(c3ccccc3)(c3ccccc3)CC2)C1c1cccc([N+](=O)[O-])c1 (centres undefined) | – | 0.0069% [at 46 µM]
CC=O | – | -0.0696% [at 95.7 µM]
CCN(CC)CCOc1ccc(C(O)(Cc2ccc(Cl)cc2)c2ccc(C)cc2)cc1 (centres undefined) | – | 0.0021% [at 46 µM]
N#CSCSc1nc2ccccc2s1 | – | 0.0176%
S=C(SSSSSSC(=S)N1CCCCC1)N1CCCCC1 | – | 0.0837% [at 18.6 µM]

Structure (SMILES) | Potency | fluorescence, % of fluorescent control
Cc1cc(Nc2ccc(O)cc2)ccc1N | – | -0.001%
CCCCCCOc1cc(C)c(O)c(C)c1C | – | -0.0002% [at 95.7 µM]
NC(=O)c1nc(-c2cccc(-c3cc(F)ccc3OCC(F)(F)C(F)(F)F)c2)n[nH]1 | – | -0.26%
COC(=O)[C@]1(C)CCC[C@@]2(C)[C@H]1CC=C1C=C(C(C)C)CC[C@@H]12 | – | -0.173%
O=C1NC2CCCCN2C12CCN(CCCN1c3ccccc3CCc3ccc(Cl)cc31)CC2 (centres undefined) | – | -0.176% [at 46 µM]
NCCCC(O)(P(=O)(O)O)P(=O)(O)O | – | 0.0234% [at 46 µM]
Oc1ccc(-c2ccc(O)cc2)cc1 | – | 0.0175%
CNCC[C@H](Oc1cccc2ccccc12)c1cccs1 | – | -0.007% [at 46 µM]
SCCCCCCCCS | – | -0.0002%
NC(=O)C(=O)N/N=C/c1ccc([N+](=O)[O-])o1 | – | -0.0419% [at 46 µM]
C[C@]12CC[C@H]3C(=CCc4cc(O)ccc43)[C@@H]1CCC2=O | – | 0.133%
CN1[C@@H]2CC[C@H]1CC(OC(=O)C(CO)c1ccccc1)C2 (some centres undefined) | inactive | –
O=C1Nc2ccc(Cl)cc2[C@@](C#CC2CC2)(C(F)(F)F)O1 | – | -0.0489% [at 46 µM]
C[C@H]1O[C@@H](O[C@H]2[C@@H](O)C[C@H](O[C@H]3[C@@H](O)C[C@H](O[C@H]4CC[C@@]5(C)[C@H](CC[C@@H]6[C@@H]5C[C@@H](O)[C@]5(C)[C@@H](C7=CC(=O)OC7)CC[C@]65O)C4)O[C@@H]3C)O[C@@H]2C)C[C@H](O)[C@@H]1O | inactive | –
CC1=C(/C=C/C(C)=C/C=C/C(C)=C\C=O)C(C)(C)CCC1 | – | 0.694%
CC(C)(C)CC(C)(C)c1ccccc1O | – | -0.177%
CN(C)CCCN1c2ccccc2CCc2ccccc21 | inactive | –
NC1(c2ccc(-c3nc4ccn5c(=O)[nH]nc5c4cc3-c3ccccc3)cc2)CCC1 | – | 0.961% [at 46 µM]

Molecular target: Glucocorticoid receptor (Homo sapiens) (UniProt P04150)
Experiment: qHTS assay to identify small molecule agonists of the glucocorticoid receptor (GR) signaling pathway (AID 720691; active means well fitted activation curve with a large enough effect in the signal ratio in the repeat runs, not every such curve was filed as active; the % refers to the signal ratio)
Settings: GR-bla HeLa, beta-lactamase reporter ratio, 18 h; activation: at 62.4 µM (top of the series)
Procedure, shortened: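 Fluorescence intensity from LiveBLAzer B/G FRET substrate (2 h, room temperature) reports beta-lactamase expression driven by the glucocorticoid response element in GR-bla HeLa cells after 18 h compound exposure at 37 C.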

Glucocorticoid receptor (Homo sapiens), sequence (P04150 whole entry, looked up): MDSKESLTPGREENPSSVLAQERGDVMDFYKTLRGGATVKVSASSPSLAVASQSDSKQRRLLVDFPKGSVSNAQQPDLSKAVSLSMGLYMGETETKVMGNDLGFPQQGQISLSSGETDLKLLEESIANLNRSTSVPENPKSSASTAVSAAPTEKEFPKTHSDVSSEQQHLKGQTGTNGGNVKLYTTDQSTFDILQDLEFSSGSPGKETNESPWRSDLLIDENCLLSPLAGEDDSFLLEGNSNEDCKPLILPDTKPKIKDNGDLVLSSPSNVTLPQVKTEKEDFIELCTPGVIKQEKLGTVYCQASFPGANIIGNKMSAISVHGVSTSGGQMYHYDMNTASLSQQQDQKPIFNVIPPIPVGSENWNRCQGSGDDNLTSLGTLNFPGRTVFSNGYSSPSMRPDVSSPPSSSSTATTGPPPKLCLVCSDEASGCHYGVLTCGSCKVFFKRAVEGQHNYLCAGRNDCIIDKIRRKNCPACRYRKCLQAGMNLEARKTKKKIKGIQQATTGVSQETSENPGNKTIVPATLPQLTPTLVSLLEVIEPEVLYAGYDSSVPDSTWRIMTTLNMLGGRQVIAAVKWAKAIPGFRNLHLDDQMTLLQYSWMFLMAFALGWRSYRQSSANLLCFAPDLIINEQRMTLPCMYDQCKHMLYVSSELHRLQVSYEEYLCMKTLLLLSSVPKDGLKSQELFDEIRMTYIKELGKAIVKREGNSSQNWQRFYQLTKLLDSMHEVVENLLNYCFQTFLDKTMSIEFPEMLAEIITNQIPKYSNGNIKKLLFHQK

Structure (SMILES) | activation | Potency
CN1[C@@H]2CC[C@@H]1CC(OC(=O)C(CO)c1ccccc1)C2 (some centres undefined) | -0.341% | –
CN(C)c1ccc(N=Nc2ccccc2C(=O)O)cc1 | 3.95% | –
CCCCOc1ccc(C(=O)CCN2CCCCC2)cc1 | -0.408% [at 29.2 µM] | –
COc1ccc2sc(C(=O)Nc3nnn[nH]3)c(OC(C)C)c2c1 | -4.74% | –
CN(C)c1ccc(N=NS(=O)(=O)O)cc1 | 3.79% | –
c1cc(OCC2CO2)cc(OCC2CO2)c1 (centres undefined) | -17.2% | –
S=C(SSSSSSC(=S)N1CCCCC1)N1CCCCC1 | -0.143% [at 29.2 µM] | –
COC(=O)[C@]1(C)CCC[C@@]2(C)[C@H]1CC=C1C=C(C(C)C)CC[C@@H]12 | 0.12% | –
O=C1NC2CCCCN2C12CCN(CCCN1c3ccccc3CCc3ccc(Cl)cc31)CC2 (centres undefined) | 21.1% | –
NCCCC(O)(P(=O)(O)O)P(=O)(O)O | -0.169% | –
Oc1ccc(-c2ccc(O)cc2)cc1 | -12.3% [at 79.2 µM] | –
CNCC[C@H](Oc1cccc2ccccc12)c1cccs1 | 12.2% | –
NC(=O)C(=O)N/N=C/c1ccc([N+](=O)[O-])o1 | -1.52% | –
CN1[C@@H]2CC[C@H]1CC(OC(=O)C(CO)c1ccccc1)C2 (some centres undefined) | – | inactive
O=C1Nc2ccc(Cl)cc2[C@@](C#CC2CC2)(C(F)(F)F)O1 | 13.5% | –
C[C@H]1O[C@@H](O[C@H]2[C@@H](O)C[C@H](O[C@H]3[C@@H](O)C[C@H](O[C@H]4CC[C@@]5(C)[C@H](CC[C@@H]6[C@@H]5C[C@@H](O)[C@]5(C)[C@@H](C7=CC(=O)OC7)CC[C@]65O)C4)O[C@@H]3C)O[C@@H]2C)C[C@H](O)[C@@H]1O | – | inactive
NC1(c2ccc(-c3nc4ccn5c(=O)[nH]nc5c4cc3-c3ccccc3)cc2)CCC1 | -7.62% | –
